The values that follow come from PubChem BioAssay (NCATS).

Inconclusive results are not listed. Activity calls are given as the source filed them. Unless noted, calls come from the whole dose curve; as a rule, active = well fitted curve in the direction sought with a large enough effect; inconclusive = small, poorly fitted or top-dose-only effect, or another doubt; inactive = no such curve, though single readings can be large; an effect the other way counts as inactive or inconclusive.

Assay [1] in a line: HPAF-II Cancer Cell Toxicity qHTS against the NCATS CANVASS Library (AID 1347346). Note: nearly all actives have a fitted effect of over 55% in size. Note: potency is the fitted concentration of half-maximal effect. A digest of the protocol: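 1000 HPAF-II cells/well; 4 h pre-incubation; 11-pnt compound titration; 72 h, 37 degrees C/5% CO2; CellTiter-Glo, 15 min RT; luminescence read.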
(In general: Quantitative high-throughput screening tests each substance at several concentrations.)

A short description of assay [2]: HPAF-II 24hr Apoptosis Induction qHTS against the NCATS CANVASS Library (AID 1347356). Note: 0% is about no effect. The procedure, abridged:
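500 HPAF-II cells/well; compounds in 11-pnt qHTS; 24 h, 37 C/5% CO2; Caspase-Glo 3/7 added, 15 min RT dark; luminescence read. Doxorubicin control.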

Assay [3] can be described thus: HEK293 18hr Apoptosis Induction qHTS against the NCATS CANVASS Library (AID 1347357). Note: 0% is about no effect. A digest of the protocol:
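Caspase-Glo 3/7 luminescence (15 min, room temperature) measured apoptosis after an 18-hour, 37 degrees C exposure of HEK293 cells (500 cells/well) to compounds in 11 points.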

Assay [4] in a line: HPAF-II 12hr Apoptosis Induction qHTS against the NCATS CANVASS Library (AID 1347358). Note: 0% is about no effect. A digest of the protocol:
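Caspase-Glo 3/7 luminescence (DEVD substrate) reports caspase activity in HPAF-II cells after 12 h compound treatment at 37 degrees C. Compounds were tested in an 11-point series. Doxorubicin served as control.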

A short description of assay [5]: HPAF-II 18hr Apoptosis Induction qHTS against the NCATS CANVASS Library (AID 1347360). Note: 0% is about no effect. The procedure, abridged: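 Caspase-3/7 activation was measured with luminescent Caspase-Glo 3/7 reagent (15 min, RT) in HPAF-II cancer cells (500 cells/well). Before detection, cells had been treated for 18 h at 37 C with compounds (11 points).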
The nature of assay [6]: HEK293 12hr Apoptosis Induction qHTS against the NCATS CANVASS Library (AID 1347361). Note: 0% is about no effect. The procedure, abridged: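 HEK293 cells (500/well, DMEM + 10% FBS) were exposed to natural products across an 11-point series for 12 hours at 37 degrees C. Caspase-3/7 activity was then measured with DEVD luciferase luminescence after 15 min at room temperature.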
In assay [7] the test system is NAD(P)H diaphorase (Clostridium kluyveri). Nature of the assay: Diaphorse counterscreen qHTS: Assay Interference Panel against the NCATS CANVASS Library (AID 1347362). Note: 0% is about no effect. The procedure, abridged: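 Clostridium kluyveri diaphorase in PBS with 0.01% Tween-20 was preincubated 15 min at room temperature in the dark with compounds (11-point series). Resorufin fluorescence (ex 525/20, em 598/25) was read 5 min after adding resazurin/NADH.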
(Counterscreens check selectivity or assay interference.)

Assay [8] deals with Luciferin 4-monooxygenase (Photinus pyralis) (UniProt P08659). The assay is described as follows: Firefly luciferase counterscreen qHTS: Assay Interference Panel against the NCATS CANVASS Library (AID 1347363). Note: series mostly up to about 57 µM; 0% is about no effect. A digest of the protocol:
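Purified P. pyralis luciferase was added to compounds (11-point series) preincubated 15 min at room temperature with substrate containing 0.013 mM D-luciferin and 0.013 mM ATP; luminescence was read after 5 min.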

Assay [9] can be described thus: MCF7 Cancer Cell Toxicity qHTS against the NCATS CANVASS Library (AID 1347369). A digest of the protocol: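 Cytotoxicity was measured as CellTiterGlo luminescence (ATP) after 72 h at 37 °C. The cells were MCF7 at 500 per well, with an 11-point compound concentration series.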
Assay [10] can be described thus: qHTS for ATAD5 Antagonist screened against the NCATS CANVASS Library (AID 1347370). Note: nearly all actives have a fitted effect of over 65% in size. Note: potency is the fitted concentration of half-maximal effect. A digest of the protocol: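 HEK293T-ATAD5 luc reporter, 2000 cells/well; 5hr attach; cpd + 10 uM 5-FUrd; 16hr 37C, 5% CO2. Readouts: CellTiter-Fluor fluorescence (1hr), then Amplite luciferase luminescence (30min RT).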
Assay [11] is described as follows: J3T Cancer Cell Toxicity qHTS against the NCATS CANVASS Library (AID 1347371). Note: potency is the fitted concentration of half-maximal effect. A digest of the protocol: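 Dog glioma J3T, 500 cells/well; cpd 11-pt qHTS; 72 hr, 37C/5% CO2; CellTiterGlo ATP luminescence readout.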
The target in assay [12] is Nuclear receptor subfamily 1 group I member 3 (Homo sapiens) (UniProt Q14994). The assay is described as follows: qHTS for Constitutive Androstane Receptor (CAR) Antagonist screened against the NCATS CANVASS Library (AID 1347372). Note: potency is the fitted concentration of half-maximal effect. A digest of the protocol: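 Cells were seeded and left 4hr to attach, then received compound at 11 concentrations and 50 nM CITCO. Following 24hr incubation, fluorescence viability and luciferase luminescence were read sequentially.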

The target is the same in assay [13]. The assay is described as follows: qHTS for Constitutive Androstane Receptor (CAR) Agonist screened against the NCATS CANVASS Library (AID 1347373).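 Note: every well also contained 1.5 µM PK11195 alongside the test compound; 0% is about no effect.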 A digest of the protocol:
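Luciferase read-out (ONE-Glo, 30 min RT) of CYP2B6-2.2kb promoter activity in double-stable HepG2-hCAR cells after 24hr compound exposure with 1.5uM PK11195 present; viability measured first by CellTiter-Fluor.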

Assay [14] in a line: qHTS for Hypoxia signaling pathway (HIF-1) agonists against the NCATS CANVASS Library (AID 1347375). Note: 0% is about no effect. A digest of the protocol:
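Read-out: beta-lactamase FRET (CCF4-AM, ex 405, em 460 and 530 nm) after 2 h at room temperature. ME-180 cells stably carrying HRE-bla were treated 17 h at 37C with compounds in an 11-point concentration series.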

Assay [15] is described as follows: 10-beta competent E. coli microbial cell viability qHTS against the NCATS CANVASS Library (AID 1347376). Note: series mostly up to about 46 µM; 0% is about no effect. The procedure, abridged: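 Luminescence from BacTiter-Glo ATP detection served as the viability read-out; bacteria (0.2 OD) had been incubated overnight at 37C with pin-transferred compounds at 11 concentrations.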
Assay [16] is described as follows: Cytotoxicity qHTS for assessment of Hepg2 cells membrane integrity screened against the NCATS CANVASS Library (AID 1347387). The procedure, abridged: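 LDH release read by fluorescence (560 nm ex/590 nm em) after CytoTox-ONE addition and 10 min RT; signal tracks lysed cells. HepG2, 2000 cells/well, plated overnight; compound 5 hr, 37C, 5% CO2, final 0.59 nM - 46 uM, 11 points.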

The nature of assay [17]: qHTS for activators of dead-cell proteases activity screened against the NCATS CANVASS Library (AID 1347392).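 Note: luminescence from protease leaking out of membrane-damaged cells cleaving impermeant substrate; 0% is about no effect; rising signal means more cytotoxicity.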 A digest of the protocol:
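Cytotoxicity in HepG2 cells was assessed by released protease cleaving AAF-aminoluciferin, with luminescence as signal. Exposure lasted 5 h at 37C across an 11-point series.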

Assay [18] in a line: Viability qHTS for inhibitors of the SERCaMP assay screened against the NCATS CANVASS Library (AID 1347400). Note: series mostly up to about 92 µM; % is set by controls: 0 for no effect and ±100 for the full control effect; nearly all actives have a fitted effect of over 70% in size. The procedure, abridged:
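CellTiter-Glo luminescence readout after 48 h compound exposure (11-pnt qHTS series) of SH-SY5Y-GLuc SERCaMP MJH297 cells seeded at 1000 cells/well; bortezomib positive control.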

A short description of assay [19]: qHTS for Activators of p53 Stress Response Pathway screened against the NCATS CANVASS Library (AID 1347388). Note: potency is the fitted concentration of half-maximal effect. A digest of the protocol: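 p53RE-bla HCT-116 cells (4000/well) were plated 5 h at 37C, exposed to compounds for 16 h at 37C over an 11-point concentration series, then loaded with CCF4 for 2 h at room temperature; 460/530 nm emission ratio read.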
Assay [20] in a line: qHTS drug screen for cell cycle checkpoint inhibitors in PARPi-resistant BRCA-mutant ovarian cancer cell lines. (AID 1963452; calls by dose curve). Particulars: PEO1/OlaR viability, CellTiter-Glo luminescence, 96 h, stronger effect = lower value. The procedure, abridged:
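PEO1, PEO4 and PEO1/OlaR ovarian cancer cells, 600 per well, exposed 96 h at 37C to a dilution series. Viability read by CellTiter-Glo luminescence, normalized to DMSO and empty wells; activity summarized as Z-AUC.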

Nuclear receptor subfamily 1 group I member 3 (Homo sapiens), sequence (Q14994 whole entry, looked up): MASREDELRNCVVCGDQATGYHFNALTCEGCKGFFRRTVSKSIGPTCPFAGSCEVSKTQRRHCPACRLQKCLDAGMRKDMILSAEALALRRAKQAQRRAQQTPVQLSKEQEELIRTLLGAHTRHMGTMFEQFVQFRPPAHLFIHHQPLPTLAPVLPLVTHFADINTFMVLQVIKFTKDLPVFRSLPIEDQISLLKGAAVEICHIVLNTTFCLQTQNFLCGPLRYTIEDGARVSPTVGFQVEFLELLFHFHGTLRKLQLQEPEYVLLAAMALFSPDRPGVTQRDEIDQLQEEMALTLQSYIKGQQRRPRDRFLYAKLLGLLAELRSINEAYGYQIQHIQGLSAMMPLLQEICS
Luciferin 4-monooxygenase (Photinus pyralis), sequence (P08659 whole entry, looked up): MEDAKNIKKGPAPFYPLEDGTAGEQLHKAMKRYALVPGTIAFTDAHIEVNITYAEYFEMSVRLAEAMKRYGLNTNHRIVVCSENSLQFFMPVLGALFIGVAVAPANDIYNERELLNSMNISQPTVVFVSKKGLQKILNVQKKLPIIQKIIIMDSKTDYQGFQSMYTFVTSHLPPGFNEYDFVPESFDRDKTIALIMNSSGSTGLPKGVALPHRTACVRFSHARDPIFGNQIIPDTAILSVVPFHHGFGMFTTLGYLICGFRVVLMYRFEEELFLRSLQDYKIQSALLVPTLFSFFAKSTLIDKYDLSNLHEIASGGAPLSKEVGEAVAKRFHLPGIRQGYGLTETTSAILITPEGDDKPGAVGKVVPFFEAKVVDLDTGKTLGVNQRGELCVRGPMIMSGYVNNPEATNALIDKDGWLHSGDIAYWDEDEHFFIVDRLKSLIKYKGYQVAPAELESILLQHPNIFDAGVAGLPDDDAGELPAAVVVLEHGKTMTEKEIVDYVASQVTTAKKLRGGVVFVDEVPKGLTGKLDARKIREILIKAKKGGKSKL

Consider `Oc1ccc(C2Oc3cc(O)c4c(c3[C@@H]2c2cc(O)cc(O)c2)[C@H]2C(c3ccc(O)cc3)c3c(O)cc5c(c3[C@H]2C4c2ccc(O)cc2)[C@H](c2cc(O)cc(O)c2)C(c2ccc(O)cc2)O5)cc1` (stereo not given in full), for which the Potency entry in assay [1], in assay [3], in assay [4], in [5], in assay [7] and in [8] was “inactive” throughout. In addition, the Potency entry in assay [9], in [10], in assay [11], in [12], in assay [13] and in [17] was “inactive” in each case. Also, in assay [18], the Potency entry is “inactive”. In addition, the outcome in assay [2], in assay [6], in assay [14], in [15] and in assay [16] was inactive.

As to `C/C=C/C(=O)C1(O)CC2CC(C(=O)O)CC(C)C2C1C1=C2C(=O)NC(=O)C2=C(CCCCC)C(C)O1` (stereo not given), the Potency was 18.8 µM (active) in [1], 16.6 µM (active) in [10], 20.9 µM (active) in assay [11] and 7.41 µM (active) in [19]. For the same molecule, the call in assay [2], in assay [6], in [14] and in assay [15] was inactive. For the same molecule, the Potency entry in [3], in [4], in [5], in [7], in assay [8] and in [9] was “inactive” throughout. Moreover, the Potency entry in assay [12] and in assay [13] was “inactive” throughout.

`COc1cc(C(=O)O)ccc1NC(=O)[C@@H]1N[C@@H](CC(C)(C)C)[C@](C#N)(c2ccc(Cl)cc2F)[C@H]1c1cccc(Cl)c1F`: the Z-AUC in [20] is 2.81 (inactive); in assay [20] (measured here: PEO1 parental Z-AUC), 1.51; in [20] (measured here: PEO4 Z-AUC), 1.24.

Consider `CCC(=O)N[C@@H](C[C@H](C)C(Cl)(Cl)Cl)C(=O)N1C(=O)C=C(OC)[C@@H]1C[C@H](C)CCl`, for which the Potency in assay [1] was 16.8 µM (active); in assay [12], 10.5 µM (active). Further, the result in [2], in assay [6], in assay [15] and in assay [16] was inactive. Also, the Potency result in assay [3], in [5], in [7], in assay [8], in assay [9] and in assay [10] was “inactive” in each case. For the same molecule, the Potency entry in [11], in [13] and in assay [18] was “inactive” in each case.

With `CCCc1c2c([nH]c(=O)c1C)C(=O)c1[nH]c(=O)c(C)c(CCC)c1C2=O`, the outcome in assay [2], in assay [6], in assay [14], in assay [15] and in assay [16] was inactive. Also, the Potency result in assay [3], in [4], in assay [5], in assay [8], in assay [9] and in assay [10] was “inactive” throughout. For the same molecule, the Potency result in assay [11], in assay [13], in [19], in assay [17] and in assay [18] was “inactive” throughout.

In the case of `COc1ccc([C@@H]2c3cc4c(cc3C(=O)C(C)C2C)OCO4)cc1OC` (stereo not given in full), the Potency result in [1], in [3], in assay [4], in [5], in assay [7] and in assay [8] was “inactive” in each case. Besides, the Potency result in [9], in assay [11], in assay [12], in assay [19], in assay [17] and in [18] was “inactive” throughout. Besides, the molecule was called inactive in assay [2], in assay [6], in assay [14], in assay [15] and in assay [16].
